# Results reported in PubChem BioAssay (NCATS).
# Values without a mark were called inactive. Inconclusive results are not listed. Entries that show only a call come without a potency. Active and inactive are the calls of the source. Unless noted, the call rests on the fitted dose curve; in most records, active means well fitted curve in the direction sought with a large enough effect; inconclusive means small, poorly fitted or top-dose-only effect, or another doubt; inactive means no such curve, though single readings can be large; an effect the other way counts as inactive or inconclusive.
# How the values were obtained:
# [1] = Stat Signaling Pathway (AID 446; active means well fitted curve in either direction with a large enough effect, not every such curve was filed as active;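 further: ME-180 cervical cancer cells given 40 pM IL-6 alongside compound; SIE-controlled beta-lactamase reporter measured as 460/530 nm FRET emission ratio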); settings: ME-180 SIE beta-lactamase reporter, IL-6 stimulated, 5 h
# Summary of the method: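 ME-180 SIE-bla cells; overnight plating; cpd + IL-6 40 pM, 5 h, 37 C; LiveBLAzer 2.5 h RT; 460/530 nm emission ratio. Normalized to 300 pM IL-6 and 125 nM JAK inhibitor controls.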
# [2] = biological target: Glucocorticoid receptor (Homo sapiens) (UniProt P04150); assay: GR-GFP Redistribution (AID 450;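 active means compounds whose dose series gives a full or clear partial fitted curve of increased nuclear translocation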; further: potency means the concentration at half of the fitted maximal effect); settings: U2OS GR-GFP nuclear translocation, laser cytometry, 2 h
# [3] = biological target: Glucocorticoid receptor (Homo sapiens) (UniProt P04150); assay: GR-EFC Redistribution (AID 451; calls by dose curve; further: potency means the concentration at half of the fitted maximal effect); settings: CHO-K1 GR-EFC translocation, beta-gal luminescence, 2 h
# Summary of the method: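 Translocation of GR-ED fusion to nuclear EA restores b-gal, read by luminescence after 1 h room-temperature detection. Engineered CHO-K1 biosensor cells, 1,000/well, exposed 2 h at 37 C to titrations up to 46 uM final.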
# [4] = biological target: Mitogen-activated protein kinase 10 (Mus musculus) (UniProt Q61831); assay: JNK3 AlphaScreen Assay (AID 530; active means well fitted curve in either direction with a large enough effect, not every such curve was filed as active;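 further: kinase came from lysate of stimulated human HepG2 cells; signal reports phosphorylation of biotinylated GST-cJun 1-79 at Ser73 with 10 µM ATP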); settings: JNK3 lysate, c-Jun phosphorylation; series mostly up to 57.1 µM
# Summary of the method: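 Room-temperature AlphaScreen kinase assay; pre-activated HepG2 lysate as JNK3 source, biotin-GST-cJun(1-79) substrate, 10 uM ATP, compound 15 min preincubation.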
# [5] = biological target: 3',5'-cyclic-AMP phosphodiesterase 4B (Homo sapiens) (UniProt Q07343); assay: qHTS Assay for Inhibitors of PDE-IV (AID 607; active means well fitted activation curve with a large enough effect in the main read-out, with a control signal flat, not every such curve was filed as active); settings: HEK293 ACTOne CNG channel cells, membrane potential fluorescence; series mostly up to 22.9 µM
# Summary of the method: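 ACTOne HEK293 cells carry a modified cAMP-gated CNG channel and express endogenous PDE4; plated 1000 cells/well, compounds up to 22.9 uM final. Membrane-potential dye fluorescence (ex 535/em 590) was read; parental cells received 10 uM forskolin + 100 uM RO 20-1724.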
# [6] = Cell Viability - H-4-II-E (AID 543); settings: H-4-II-E rat hepatoma viability; series mostly up to 92.2 µM; further: nearly all actives have a fitted effect of over 35% in size; further: potency means the concentration at half of the fitted maximal effect
# Summary of the method: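 Rat hepatoma H-4-II-E cells (1500/well) were plated, incubated 5 hr at 37 °C, then exposed to compounds for 40 hr at 37 °C. Cellular ATP was read by CellTiter-Glo luminescence; AC50 came from Hill-equation fits of concentration-response data.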
# [7] = Cell Viability - Mesenchymal (AID 546); settings: mesenchymal cells viability, qHTS; activity change, negative = cytotoxicity: at 91.7 µM (top of the series);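 further: cells exposed to compound for 40 hours before reading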
# Summary of the method: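 AC50 values reflect the drop in intracellular ATP in a human kidney mesenchymal line derived from normal glomeruli. Treatment lasts 40 hr at 37 °C in complete medium, and the signal comes from CellTiter-Glo luminescence.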
# [8] = Cellular Toxicity (caspase-3) HUV-EC-C (AID 656); settings: HUV-EC-C cells, caspase-3 activation (apoptosis), vehicle = 0, 100 µM tamoxifen = 100%; series mostly up to 92.2 µM
# Summary of the method: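 HUV-EC-C endothelial cells, 1000/well, were pre-incubated 5 hr at 37°C, then exposed to compounds for 16 hr at 37°C. Caspase-Glo 3/7 luminescence was read after 20 min at room temperature. AC50 came from Hill fits, normalized to DMSO and 100 uM tamoxifen.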
# [9] = Cellular Toxicity (caspase-3) SHSY5Y (AID 657); settings: SH-SY5Y caspase-3 activation, DMSO zero, 10 µM staurosporine = 100%; series mostly up to 91.7 µM
# Summary of the method: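 SH-SY5Y human neuroblastoma cells (1500/well) were treated with compounds for 16 h at 37 °C, then Caspase-Glo 3/7 luminescence was read after 1 h at room temperature. Data normalized to DMSO and 10 uM staurosporine; AC50 from Hill fits.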
# [10] = Cellular Toxicity (caspase-3) BJ (AID 658); settings: BJ fibroblasts, luminescence, normalized: DMSO 0%, staurosporine 100%; series mostly up to 91.7 µM
# Summary of the method: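 Readout: Caspase-Glo 3/7 luminescence increase in BJ cells after 16 hr treatment at 37 °C. Staurosporine and tamoxifen served as positive controls; AC50 values came from Hill modelling of data normalized to DMSO and 10 uM staurosporine.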
# [11] = Cellular Toxicity (caspase-3) H-4-II-E (AID 663); settings: H-4-II-E rat hepatoma, scaled: DMSO 0%, 100 µM tamoxifen 100%; at 92.2 µM (top of the series);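 further: cells exposed to compound for 16 hr before readout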
# Summary of the method: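 Apoptosis induction is scored as increased luminescence from caspase 3/7 substrate cleavage in rat hepatoma H-4-II-E cells exposed to compound for 16 hr. Activity is scaled between DMSO and 100 uM tamoxifen.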
# [12] = Cellular Toxicity (caspase-3) Hek293 (AID 664); settings: HEK293 caspase-3 activation, DMSO = 0%, 100 µM tamoxifen = 100%; at 92.2 µM (top of the series);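 further: cells exposed to compound for 16 h at 37 °C before readout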
# Summary of the method: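 HEK293 cells were exposed to compounds in complete medium for 16 hr at 37 °C, then caspase-3/7 activity was read by Caspase-Glo 3/7 luminescence after 20 min at room temperature. Data normalized to DMSO and 100 uM tamoxifen; AC50 from Hill fits.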
# [13] = Cell Viability - N2a (AID 540); settings: N2a mouse neuroblastoma cell viability; activity change, negative = cytotoxicity: at 92.2 µM (top of the series); further: nearly all actives have a fitted effect of over 45% in size
# Summary of the method: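 Mouse neuroblastoma N2a cells (1500/well) were preincubated 5 hr at 37 °C, then exposed to compounds for 40 hr at 37 °C in complete medium. Viability was read as intracellular ATP by CellTiter-Glo luminescence; AC50 from Hill fits.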
# [14] = Cell Viability - NIH 3T3 (AID 541); settings: NIH 3T3 cell viability, qHTS; activity change, negative = cytotoxicity: at 92.2 µM (top of the series); further: nearly all actives have a fitted effect of over 25% in size
# Summary of the method: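 NIH 3T3 mouse embryo fibroblasts (1000 cells/well) were plated in complete medium and treated with compound for 40 hr at 37 °C. Viability was read as intracellular ATP by CellTiter-Glo luminescence; AC50 values came from Hill-equation fits of concentration-response data.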
# [15] = Cell Viability - HUV-EC-C (AID 542); settings: HUV-EC-C endothelial cell viability, qHTS; series mostly up to 92.2 µM; further: nearly all actives have a fitted effect of over 35% in size
# Summary of the method: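 HUV-EC-C normal human vascular endothelial cells, 1000 cells/well, pre-incubated 5 hr at 37 °C, then exposed to compounds for 40 hr at 37 °C in complete medium. Viability measured as intracellular ATP by CellTiter-Glo luminescence; AC50 from Hill fits.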
# [16] = Cell Viability - Renal Proximal Tubule (AID 545); settings: renal proximal tubule cells viability, primary cells of rat origin; activity change, negative = cytotoxicity: at 91.7 µM (top of the series); further: nearly all actives have a fitted effect of over 40% in size
# Summary of the method: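 Primary rat renal proximal tubule cells (1000/well) were treated with compounds for 40 hr at 37 °C in complete medium. Intracellular ATP was measured by CellTiter-Glo luminescence, and AC50 values came from Hill-equation fits of concentration-response data.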
# [17] = Cellular Toxicity (caspase-3) MRC-5 (AID 659); settings: MRC-5 cells, luminescence, normalized: DMSO 0%, 10 µM staurosporine 100%; series mostly up to 91.7 µM
# Summary of the method: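 Concentration-dependent caspase 3/7 activation is measured in human normal lung fibroblasts (MRC-5) following 16-hour treatment. AC50 values come from standard Hill-equation modeling of luminescence normalized to DMSO and 10 uM staurosporine.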
# [18] = Cellular Toxicity (caspase-3) Mesangial (AID 660); settings: mesangial cells; Potency: caspase-3 activation; series mostly up to 91.7 µM;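 further: cells exposed to compound for 16 h before the caspase read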
# Summary of the method: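 Human renal glomerular mesangial cells (1000/well) were treated with compounds for 16 h at 37 °C in complete medium, then caspase 3/7 activity was read by Caspase-Glo luminescence. Data were normalized to DMSO and 100 uM tamoxifen; AC50 from Hill fits.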
# [19] = Cellular Toxicity (caspase-3) N2a (AID 665); settings: N2a cells, luminescence; Potency: caspase-3 activation; series mostly up to 92.2 µM;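 further: compound exposure lasted 16 h at 37 °C before readout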
# Summary of the method: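 Mouse N2a neuroblastoma cells (1500/well) were treated with compounds for 16 h at 37 °C, then caspase-3/7 activity was read by Caspase-Glo luminescence after 1 h at room temperature. Data were normalized to DMSO and 10 uM staurosporine; AC50 from Hill fits.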
# [20] = Cellular Toxicity (caspase-3) NIH 3T3 (AID 666); settings: NIH 3T3 caspase-3 activation, apoptosis/toxicity; series mostly up to 92.2 µM;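 further: caspase signal read after 16 h compound exposure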
# Summary of the method: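 Mouse NIH 3T3 fibroblasts (1000 cells/well) were treated with compound for 16 hr at 37°C in complete medium; caspase-3/7 activity was read by Caspase-Glo luminescence. Normalized to DMSO and 100 uM tamoxifen; AC50 from Hill fits.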
# Chain of Glucocorticoid receptor (Homo sapiens) (P04150 whole entry, looked up, the tested form may be a part): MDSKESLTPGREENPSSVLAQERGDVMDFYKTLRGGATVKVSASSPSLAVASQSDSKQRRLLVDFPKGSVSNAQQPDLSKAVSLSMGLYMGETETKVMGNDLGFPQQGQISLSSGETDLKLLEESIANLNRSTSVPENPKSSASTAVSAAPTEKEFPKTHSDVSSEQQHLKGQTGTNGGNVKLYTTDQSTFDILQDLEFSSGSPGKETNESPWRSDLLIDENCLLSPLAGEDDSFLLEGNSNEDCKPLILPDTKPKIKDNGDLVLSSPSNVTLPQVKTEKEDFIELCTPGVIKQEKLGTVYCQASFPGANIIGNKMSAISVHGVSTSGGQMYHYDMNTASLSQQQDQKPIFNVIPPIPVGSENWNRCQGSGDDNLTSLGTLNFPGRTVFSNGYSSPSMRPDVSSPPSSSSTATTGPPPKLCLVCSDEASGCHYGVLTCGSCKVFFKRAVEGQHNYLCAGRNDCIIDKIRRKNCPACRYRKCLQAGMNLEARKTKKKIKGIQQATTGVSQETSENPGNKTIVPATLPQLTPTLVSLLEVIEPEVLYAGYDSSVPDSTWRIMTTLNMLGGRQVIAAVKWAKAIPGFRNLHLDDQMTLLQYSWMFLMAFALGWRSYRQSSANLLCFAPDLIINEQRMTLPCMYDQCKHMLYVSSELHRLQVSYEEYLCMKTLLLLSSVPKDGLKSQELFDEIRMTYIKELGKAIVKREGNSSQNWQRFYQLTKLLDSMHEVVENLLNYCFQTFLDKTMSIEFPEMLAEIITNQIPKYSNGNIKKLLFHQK
# Chain of 3',5'-cyclic-AMP phosphodiesterase 4B (Homo sapiens) (Q07343 whole entry, looked up): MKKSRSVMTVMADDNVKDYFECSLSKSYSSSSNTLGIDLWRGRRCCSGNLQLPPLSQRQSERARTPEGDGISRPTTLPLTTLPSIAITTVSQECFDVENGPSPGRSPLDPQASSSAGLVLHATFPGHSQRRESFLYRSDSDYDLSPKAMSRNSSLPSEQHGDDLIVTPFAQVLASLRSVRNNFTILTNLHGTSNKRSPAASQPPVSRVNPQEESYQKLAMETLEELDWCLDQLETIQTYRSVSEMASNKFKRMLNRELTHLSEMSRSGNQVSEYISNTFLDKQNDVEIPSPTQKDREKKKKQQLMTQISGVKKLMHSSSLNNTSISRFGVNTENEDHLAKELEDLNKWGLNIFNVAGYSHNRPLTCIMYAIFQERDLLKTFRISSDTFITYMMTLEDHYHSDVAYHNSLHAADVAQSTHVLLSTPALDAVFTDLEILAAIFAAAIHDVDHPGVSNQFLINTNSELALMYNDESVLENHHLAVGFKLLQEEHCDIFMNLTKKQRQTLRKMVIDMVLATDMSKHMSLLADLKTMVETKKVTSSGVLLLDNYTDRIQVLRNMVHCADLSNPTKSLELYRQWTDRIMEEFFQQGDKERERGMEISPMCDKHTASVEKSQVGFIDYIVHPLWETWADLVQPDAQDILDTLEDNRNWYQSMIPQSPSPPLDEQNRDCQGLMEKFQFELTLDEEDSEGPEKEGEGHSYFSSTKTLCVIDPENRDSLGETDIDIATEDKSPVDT
structure (smiles),measurement,setting,value
O=C(O)c1cc([N+](=O)[O-])ccc1NCCCc1ccccc1,"activity, negative = inhibition",[1]; at 38 µM (top of the series),-16.2%
same,Potency,[2],> 46 µM
same,Potency,[3],> 46 µM
same,Potency,[4],inactive
same,outcome,[5],inactive
CC(=O)SCC[N+](C)(C)C,"activity, negative = inhibition",[1]; at 38 µM (top of the series),1.77%
same,Potency,[2],> 46 µM
same,Potency,[3],> 46 µM
same,Potency,[4],inactive
COc1cc(/C=C/C(=O)CC(=O)/C=C/c2ccc(O)c(OC)c2)ccc1O,"activity, negative = inhibition",[1]; at 17.2 µM (top of the series),-22.7%
same,Potency,[2],> 20.6 µM
same,Potency,[4],inactive
same,Potency,[6],31.6 µM (active)
same,Potency,[7],inactive
same,outcome,[8],inactive
same,outcome,[9],inactive
same,outcome,[10],inactive
same,caspase-3 activation,[11],1.39%
same,caspase-3 activation,[12],27.4%
Cc1ccc(C(=O)c2ccc(CC(=O)O)n2C)cc1,"activity, negative = inhibition",[1]; at 17.2 µM (top of the series),-8.7%
same,Potency,[4],inactive
same,outcome,[5],inactive
O=C(Nc1cccc(C(=O)Nc2ccc(S(=O)(=O)O)c3cc(S(=O)(=O)O)cc(S(=O)(=O)O)c23)c1)Nc1cccc(C(=O)Nc2ccc(S(=O)(=O)O)c3cc(S(=O)(=O)O)cc(S(=O)(=O)O)c23)c1,"activity, negative = inhibition",[1]; at 38 µM (top of the series),-0.505%
same,Potency,[2],> 46 µM
same,Potency,[3],> 46 µM
same,outcome,[5],inactive
CC1(C)S[C@@H]2[C@H](NC(=O)[C@H](N)c3ccccc3)C(=O)N2[C@H]1C(=O)O,"activity, negative = inhibition",[1]; at 17.2 µM (top of the series),1.21%
same,Potency,[4],inactive
same,Potency,[13],inactive
same,Potency,[14],inactive
same,Potency,[15],inactive
same,Potency,[6],inactive
same,"activity change, negative = cytotoxicity",[16],-5.39%
same,Potency,[7],inactive
same,outcome,[8],inactive
same,outcome,[9],inactive
same,outcome,[10],inactive
same,outcome,[17],inactive
same,Potency,[18],inactive
same,caspase-3 activation,[11],0.54%
same,caspase-3 activation,[12],-0.638%
same,Potency,[19],inactive
same,Potency,[20],inactive
CCCn1c(=O)c2[nH]c(-c3ccc(OCC(=O)NCCN)cc3)nc2n(CCC)c1=O,"activity, negative = inhibition",[1]; at 38 µM (top of the series),-14%
same,Potency,[2],> 46 µM
same,Potency,[3],> 46 µM
same,Potency,[4],inactive
same,outcome,[5],inactive
COc1cccc(C(=O)NCCN2CCN(c3ccc(Cl)cc3)CC2)c1,"activity, negative = inhibition",[1]; at 38 µM (top of the series),0.921%
same,Potency,[2],> 46 µM
same,Potency,[3],> 46 µM
same,outcome,[5],inactive
COc1cc2c(CCNC(C)=O)c[nH]c2cc1Cl,"activity, negative = inhibition",[1]; at 38 µM (top of the series),-15.8%
same,Potency,[2],> 46 µM
same,Potency,[3],> 46 µM
same,Potency,[4],inactive
same,outcome,[5],inactive
NC(=O)C(=O)O,"activity, negative = inhibition",[1]; at 38 µM (top of the series),-1.18%
same,Potency,[2],> 46 µM
same,Potency,[3],> 46 µM
same,Potency,[4],inactive
same,outcome,[5],inactive
